# Source: the supplement of paper PMC3334620
# The full ranking holds about 33,000 sequences; the median of “E-score (-0.5 to 0.5)” is about -0.054, and the highest 2% start at about 0.35. What follows is part of a selection rich in the highest values, with near analogues and random picks from the rest.
# Biological target: T1, Stb5 (UniProt P38699)
# T1 sequence: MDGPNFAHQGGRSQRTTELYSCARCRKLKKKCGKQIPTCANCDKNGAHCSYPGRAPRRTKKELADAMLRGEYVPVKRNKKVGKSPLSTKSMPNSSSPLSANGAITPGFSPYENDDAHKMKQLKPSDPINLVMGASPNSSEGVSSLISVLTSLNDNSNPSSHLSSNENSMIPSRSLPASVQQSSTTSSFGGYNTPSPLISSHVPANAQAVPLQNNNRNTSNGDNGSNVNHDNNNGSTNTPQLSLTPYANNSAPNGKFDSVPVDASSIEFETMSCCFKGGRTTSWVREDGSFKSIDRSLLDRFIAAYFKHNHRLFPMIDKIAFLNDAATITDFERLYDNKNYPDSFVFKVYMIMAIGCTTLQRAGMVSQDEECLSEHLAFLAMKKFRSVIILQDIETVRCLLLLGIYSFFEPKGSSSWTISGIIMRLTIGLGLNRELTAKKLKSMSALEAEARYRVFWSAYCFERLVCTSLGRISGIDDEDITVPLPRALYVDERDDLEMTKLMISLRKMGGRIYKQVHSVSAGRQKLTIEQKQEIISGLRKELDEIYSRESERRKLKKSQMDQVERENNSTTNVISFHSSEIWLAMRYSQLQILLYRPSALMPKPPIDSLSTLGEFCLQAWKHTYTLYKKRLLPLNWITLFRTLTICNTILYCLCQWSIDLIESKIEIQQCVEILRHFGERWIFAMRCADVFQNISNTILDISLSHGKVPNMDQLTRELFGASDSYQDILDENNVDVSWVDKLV
# Assay: PBM E-score (8-mer binding enrichment) (E-score (-0.5 to 0.5)); higher = stronger / more preferred TF binding
# Conditions: protein concentration: 200 nM; construct: GST-full length
# Outline: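 Universal all-10-mer Agilent arrays, fresh or stripped once, were converted to double-stranded form by primer extension. GST-tagged yeast transcription factors from PURExpress in vitro transcription/translation, full-length or DNA-binding domain only, were applied at about 100-200 nM and detected with fluorescent anti-GST. After masliner normalisation, the Universal PBM Analysis Suite scored each ungapped eight-base word together with its reverse complement by E-score.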
row,Sequence,PBM E-score
1,ATGGCAAA,-0.0403
2,CACAAGCG,-0.0542
3,CGGTGAAC,0.177
4,TCTGCAGA,0.00207
5,AGCGCCCG,0.198
6,AACCGCAA,0.12
7,ATTCCCGA,0.379
8,TGTCCCAA,-0.0294
9,CATAGCGC,0.161
10,ATTACCGA,0.38
11,ATAAAGAG,-0.0867
12,ACGCAGAG,-0.218
13,CATATCCG,0.15
14,CCGCTCCG,0.361
15,AAGGCTTG,-0.305
16,ACCGCCGT,0.38
17,GGGAATAC,0.302
18,CACCGGAA,0.293
19,ATATCCCC,0.395
20,ATGCGGTA,0.243
21,ATAAAGCG,0.236
22,AATCGGGC,0.209
23,GACATCCA,-0.0118
24,CGCCGGCC,0.391
25,ACTATCCA,0.0766

row,Sequence,PBM E-score
1,GAAAGGCA,0.126
2,ACTCTACG,-0.241
3,CACACCGG,0.327
4,AGCCGCCC,0.144
5,AACGCCCG,0.24
6,GATATAGA,-0.162
7,AGGTCCAG,-0.156
8,ACCGGCGC,0.336
9,CATACTGG,-0.062
10,GAAAACCC,0.278
11,ACGCGGTA,0.215
12,ACCGTCGC,0.332
13,AAGTTCTG,-0.231
14,GGGTGCGA,-0.0506
15,CAATCCGG,0.167
16,GGCGGGAA,0.287
17,GACCGTCC,0.21
18,CAAGACCG,0.312
19,AATGCCGG,0.401
20,GGCCGGCC,0.15
21,CATTCCCG,0.203
22,ATAACACA,-0.107
23,TGTATGAA,0.0366
24,ATTTAGAG,-0.138
25,ACGGCAAT,0.377

row,Sequence,PBM E-score
1,GCCTAGTA,-0.0419
2,AGTCCGGC,0.38
3,CTCGATGC,-0.2
4,ACTCTAAA,0.01
5,CCATACCG,0.202
6,CCTGACTC,-0.153
7,AGGCACCA,-0.0686
8,ACCTCCAG,-0.188
9,ACGGGGCC,0.221
10,AAAGACCG,0.448
11,CGGGGGCA,0.275
12,AATGCCGA,0.419
13,ACCGCCAG,0.368
14,ACTCTTTG,-0.24
15,AGAGACGG,0.0766
16,TCGTTAGA,-0.147
17,GAGTCTGA,-0.308
18,CGGTGAAA,0.41
19,ATGAAAAC,0.116
20,ATACCAGA,-0.177
21,CCAGGCCA,-0.312
22,CCCGGGTC,0.352
23,GGCCGCTA,0.299
24,CACCGACG,0.453
25,GATCGGAC,0.415

row,Sequence,PBM E-score
1,AATTCCGA,0.265
2,ATTGTCCG,0.372
3,GGACGGGA,0.1
4,CCCGTGAC,0.155
5,CGCAATAC,-0.0062
6,CATCGGGG,0.313
7,AGGCCCGA,0.314
8,CGTTTGCA,0.0334
9,AGGACGTA,-0.182
10,ACGGAGAA,0.188
11,CCAGTGAG,-0.17
12,ACGGGGAC,0.241
13,AATTGAAA,-0.198
14,ATAAGTCG,0.15
15,GCGGGCAA,0.171
16,AGCCGCCT,0.0174
17,ATTTGCAC,-0.273
18,ACGCCTAG,-0.0889
19,ACGGGAAG,-0.0191
20,ACCTTAAT,0.0412
21,GGACCGCA,0.188
22,CGAAGAGA,-0.138
23,ACGCTGGC,-0.0211
24,GGCCCGAC,0.358
25,AATGTAGT,-0.128

row,Sequence,PBM E-score
1,GCCCCGAC,0.371
2,GGCAGTAA,0.256
3,CGTTACCA,-0.112
4,ACGCGGAC,0.241
5,CAAACACG,-0.114
6,CCCCGACA,0.412
7,AACGGCGC,0.222
8,CATAGAAG,-0.126
9,AAGGCCCG,0.359
10,CATTGGCC,-0.214
11,CCCGCACG,0.325
12,AGGTATTA,0.212
13,GCGTCATA,-0.0207
14,AAGCCCCC,0.00224
15,CGCTGCCC,-0.0156
16,GACCGACA,0.341
17,ACTCCGAC,0.425
18,CAGCGCAA,-0.0211
19,AACCCGAT,0.222
20,GACACCCC,0.014
21,ATCGGCAG,0.219
22,AACCCGCT,0.222
23,GGGGTGTA,0.178
24,CACAGCTA,-0.125
25,ATAACCCC,0.412

row,Sequence,PBM E-score
1,ATACCCGG,0.239
2,ATCTCCCC,0.0718
3,CTTCCCGC,0.129
4,ACGGAGAT,0.403
5,AATGGTTC,0.00524
6,ACAATTCG,-0.00889
7,GTGTCCGA,0.231
8,GCTCCGCC,0.347
9,AGTCTGTG,-0.27
10,GTTATCGA,-0.0558
11,CTGGTTAA,-0.102
12,AGGAAGTA,0.0105
13,CAAGCGGC,0.379
14,TACCGCGA,0.324
15,AACCGGGC,0.239
16,GGATAGGA,-0.00719
17,CGTGTTAA,-0.191
18,CGGGGCTA,0.454
19,CTCGGTCC,0.242
20,AAAAGCAT,-0.0942
21,ATACCTAG,-0.233
22,CGGAGTGA,0.391
23,AGCGGACC,0.359
24,CACGCCGA,0.133
25,CCGTATCA,0.145

row,Sequence,PBM E-score
1,GGGGCCGA,0.158
2,AAAACGCG,0.0108
3,ACTTACCG,0.195
4,AGTTTCTG,-0.117
5,CACCGGTC,0.337
6,AAAGGCCT,-0.115
7,GCCGACGA,0.308
8,GGGGGCTA,0.0408
9,GATCCCGC,0.232
10,AAAACCCC,0.355
11,AGTCGGGA,0.287
12,AGCCCGAC,0.373
13,CCCGCCGG,0.39
14,GCTGGAAA,-0.0514
15,CACCGCCA,0.408
16,AAGGACCT,0.00048
17,AATCCGGG,0.233
18,CGCAGAAA,-0.114
19,ATTGGAGC,-0.193
20,AACCACCA,-0.124
21,GGCAGTAC,0.0214
22,AGGAGCTA,-0.0145
